# Rows were chosen to be rich in hits. Some 3.5% of all compounds tested hit in one or more screens of this group.
# FBW7 act: FBW7 E3 ligase activators, primary screen, biochemical, AlphaScreen, human. AlphaScreen FBW7–phospho-cyclin E peptide binding, activator screen. normalized activity (activation), % at 26.1 µM. 0.13% of 650,000 active. AID 1259310, 2017; in the data active = normalized activity above about 1.9%;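 also: purified mutant Fbw7 with reduced substrate affinity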
# Target sequence (Q969H0 whole entry, looked up): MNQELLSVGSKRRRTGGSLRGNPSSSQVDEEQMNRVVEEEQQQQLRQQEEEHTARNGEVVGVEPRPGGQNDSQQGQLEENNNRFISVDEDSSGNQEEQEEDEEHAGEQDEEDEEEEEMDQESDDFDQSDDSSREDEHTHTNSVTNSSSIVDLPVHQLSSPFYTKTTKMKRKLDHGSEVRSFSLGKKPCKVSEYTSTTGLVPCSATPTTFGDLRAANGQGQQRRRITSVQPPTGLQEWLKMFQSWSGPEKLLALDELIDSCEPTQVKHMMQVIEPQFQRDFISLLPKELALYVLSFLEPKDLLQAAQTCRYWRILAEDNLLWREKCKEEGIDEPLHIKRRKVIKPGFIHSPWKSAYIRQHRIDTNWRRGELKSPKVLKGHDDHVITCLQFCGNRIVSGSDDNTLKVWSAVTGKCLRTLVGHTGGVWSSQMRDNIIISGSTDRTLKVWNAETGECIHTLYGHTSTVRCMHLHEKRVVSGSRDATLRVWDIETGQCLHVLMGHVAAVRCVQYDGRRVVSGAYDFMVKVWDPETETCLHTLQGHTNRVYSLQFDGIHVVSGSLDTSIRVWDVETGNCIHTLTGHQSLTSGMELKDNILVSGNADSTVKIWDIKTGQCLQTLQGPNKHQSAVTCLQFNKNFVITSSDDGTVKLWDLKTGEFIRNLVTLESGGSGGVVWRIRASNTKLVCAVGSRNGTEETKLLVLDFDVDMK
# TEAD-YAP block: TEAD-YAP interaction inhibition, primary screen, TEAD-YAP interaction inhibitor project, luminescence, HEK-TIYL cells. TEAD-Gal4/YAP UAS-luciferase luminescence. inhibition, % at 9.12 µM. 1.4% of 640,000 active; in the data active = inhibition above about 32%;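 also: 0% = median of test compound wells and 100% = reference inhibitor wells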
# MITF primary: MITF inhibitors, primary screen, biochemical, AlphaScreen, human; AlphaScreen MITF homodimerization, bead proximity signal; inhibition, % at 2.6 µM; 0.91% of 650,000 active; AID 1259374, 2018; in the data active = inhibition above about 50%;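 also: 0% = vehicle wells with protein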
# GPR151 activ: activators of human GPR151, primary screen, cell-based, PathHunter beta-arrestin, luminescence; PathHunter beta-arrestin GPR151 cells; 1% of 650,000 active; activation, % at 11.2 µM; G-protein coupled receptor 151 (Homo sapiens), Q8TDV0; in the data active = activation above about 4.9%;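 also: 0% = median of compound wells and 100% = cells with positive control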
# GPR151 confirm: GPR151 activators, triplicate retest, confirmation, cell-based, PathHunter beta-arrestin, luminescence | activation, % at 11.2 µM | GPR151 PathHunter beta-arrestin cells, 90 min; % of EA-reagent control over plate median | 6,700 tested, under 10 active | shares compounds with GPR151 activ | AID 1508609, 2020;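 active = mean percent activation across replicates above the confirmation screen cutoff of 4.91%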
# GPR119 ag: GPR119 activators in beta-arrestin cells, counter-screen for GPR151 activator project, cell-based, PathHunter beta-arrestin, luminescence, triplicate | shares compounds with GPR151 activ | 90 min; 0 = compound-well median, 100 = enzyme-acceptor control | activation, % at 11.2 µM | 0.3% of 6,700 active | AID 1508611, 2020;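 active = mean percent activation in the counterscreen above 29.09%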;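 also: counterscreen on off-target GPR119 to flag nonselective hits from the GPR151 activator screen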
# * marks the source's active call; other numbers are inactive results; · = no result given.
SMILES,FBW7 act,TEAD-YAP block,MITF primary,GPR151 activ,GPR151 confirm,GPR119 ag
Brc1cccc(OCCOCCn2ccnc2)c1,0,2,21,1,·,·
O=C(O)C1CC(=O)N(C2CCCCCCC2)C1 (stereo not drawn),0,1,-12,2,·,·
Cc1ccccc1NC(=O)CCCC(=O)OCC(F)(F)C(F)F,0,2,9,1,·,·
Cc1cc(C(F)(F)F)c(C#N)c(SC2CC(=O)N(c3ccccc3)C2=O)n1 (stereo not drawn),1,0,12,9.3*,1,0
COc1ccc(/C=C2/C(=O)ON=C2c2ccccc2)cc1,0,-21,50,1,·,·
COc1ccccc1/C=C/CN1CCNC(=O)C1CC(=O)NC1CCOCC1 (stereo not drawn),0,7,-6,4.9*,-1,-11
N#CCCN(C(=O)COC(=O)c1ccc(Cl)cc1N)c1ccccc1,0,-1,-4,1,·,·
O=C(COc1ccccc1[N+](=O)[O-])Nc1ccc(F)cc1,0,-44,-2,-1,·,·
CCOC(=O)c1c(NC(=O)c2ccc(OC)cc2OC)sc2c1CC(C)(C)NC2(C)C,0,-2,-2,5.6*,0,-2
Cc1cc(N/N=C/c2cccc([N+](=O)[O-])c2)nc(-c2ccccc2)n1,0,-1,-8,5.0*,0,7
CCc1c(C)sc(NC(=S)Nc2cnccn2)c1C(=O)OC,0,-9,4,5.9*,-1,-14
O=C(COc1ccccc1-c1ccccc1)NNC(=O)COc1ccccc1[N+](=O)[O-],0,-9,8,7.1*,-1,2
COC(=O)c1ccc(C2C(C(=O)OCc3ccc(OC)cc3)=C(C)NC3=C2C(=O)CC(C)(C)C3)cc1 (stereo not drawn),0,5,23,5.2*,1,-10
COc1cc(/C=N\Nc2cc(=O)n(C)c(=O)n2C)ccc1O,0,24,21,5.7*,-1,-11
Cn1c(N/N=C\c2cccs2)cc(=O)n(C)c1=O,0,0,7,6.6*,0,-1
Cn1c(=O)c2c(nc(NN)n2Cc2ccccc2)n(C)c1=O,0,3,6,6.8*,-1,-7
C=CCOc1ccc(/C=C2/C(=O)NC(=O)N(c3ccc(OCC)cc3)C2=O)cc1OCC,0,12,10,7.6*,1,6
CC(=O)c1c(C)[nH]c(C(=O)Nc2ccc(C)c(I)c2)c1C,0,-50,15,2,·,·
COc1ccccc1NC(=O)c1csc2nc(-c3ccc(F)cc3)cn12,0,15,1,2,·,·
N#Cc1c(NC(=O)c2cccc(F)c2)sc2c1CCC2,0,-63,-2,1,·,·
OC1CCC(Nc2nc(NCc3ccccc3)c3ncn(-c4ccsc4)c3n2)CC1 (stereo not drawn),0,-19,7,0,·,·
Cc1ccccc1C(=O)Nc1ccccc1NC(=O)Nc1cccs1,0,-13,10,12*,0,4
O=[N+]([O-])c1cccc(S(=O)(=O)NCc2ccc(F)cc2)c1,0,10,4,9.0*,1,14
Cc1ccc(NC(=O)c2ccccc2Cl)cc1C,0,-9,3,-4,·,·
CCCCOc1ccc(NC(=O)c2snc3c(=O)[nH]c(C)nc23)cc1,0,-9,4,0,·,·
SMILES,FBW7 act,TEAD-YAP block,MITF primary,GPR151 activ,GPR151 confirm,GPR119 ag
CCCOC(=O)CN1C(=O)c2ccc(Br)cc2C1=O,0,-3,-1,8.7*,0,14
Nc1c(-c2ccccc2)c(-c2ccccc2)nn1Cc1ccccc1,1,-3,11,6.9*,1,4
CCCCCOc1ccc2c3c(c(=O)oc2c1)CCC3,0,-7,-6,1,·,·
CC(=O)N/N=C/c1ccc(-c2ccc([N+](=O)[O-])cc2Br)o1,0,8,-25,-2,·,·
Cc1cc(NC(=O)CSc2nc(=O)cc(N)n2-c2ccccc2)no1,0,-5,-9,-2,·,·
CCCC1=NN(S(=O)(=O)c2ccc(C)cc2)C(O)(C(F)(F)F)C1 (stereo not drawn),0,-3,14,5.5*,0,-2
O=C(c1ccco1)N1CCC(N2CCN(c3ccccc3)CC2)CC1,0,-3,21,-2,·,·
COc1ccc(-c2nnc(SCC(=O)Nc3ccc(N4CCOCC4)cc3)o2)cc1,0,17,0,6.1*,-1,-8
CCn1cc(CN2CCCC(CNC(=O)c3ccc(-c4ccccc4)cc3)C2)cn1 (stereo not drawn),0,9,8,6.0*,0,-4
O=C(CSc1ccsc1[N+](=O)[O-])N1CCN(c2ccccn2)CC1,0,-3,-3,5.3*,-1,-2
COc1ccc(CCNC(=O)c2cccc(-n3c(=S)[nH]c4cc(Cl)ccc4c3=O)c2)cc1OC,0,5,13,5.8*,0,4
Cn1cc(-c2nc(Nc3ccc(-n4cnc(N5CCOCC5)n4)cc3)ncc2F)cn1,0,22,-4,-1,·,·
Cc1ccc(C)n1-c1ccc2cn[nH]c2c1,0,1,2,0,·,·
CCCCNS(=O)(=O)c1ccc2[nH]c3nc(SCC(=O)NCC4CCCO4)nnc3c2c1 (stereo not drawn),0,0,6,-1,·,·
COc1ccccc1N/C(N)=N/c1nc(C(F)(F)F)cc(=O)[nH]1,0,7,-9,5.1*,-1,-8
Cc1cccc(C2=N/C(=C\c3ccc(I)o3)C(=O)O2)c1,0,8,-10,5.3*,0,-1
C/C(CC(C)C)=N/NC(=O)c1ccc(Br)cc1,0,-16,-16,0,·,·
COc1cc(/C=C2/NC(=O)N(Cc3ccccc3F)C2=O)cc(Cl)c1OC,0,-3,8,1,·,·
COc1ccc(N2C(=O)CC(N3CCN(C(c4ccccc4)c4ccccc4)CC3)C2=O)cc1 (stereo not drawn),1,1,12,0,·,·
COc1ccc(OC)c(C2CC(c3ccc(C)cc3)=NN2C(C)=O)c1 (stereo not drawn),0,0,6,1,·,·
CC[C@H](C)[C@@H]1NC(=O)[C@@H]2C[C@H](NC(=O)Nc3cccc(Cl)c3)CN2C1=O,0,-21,-10,5.3*,0,9
Cc1cccc(CNC(=O)CC2C(=O)NCCN2Cc2c(F)cccc2Cl)n1 (stereo not drawn),0,9,-3,5.1*,1,5

# Source: PubChem BioAssay (The Scripps Research Institute Molecular Screening Center)
